Data from PubChem BioAssay (NCI).
About 83,000 compounds went through this panel and 20% of them were active in at least one assay; those are over-represented in the sample as a whole.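 Step 1: grow cells in 96-well plates. Step 2: add test compound at a single concentration. Step 3: incubate 48 h. Step 4: record percent growth.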 Values without a mark were called inactive. Calls of active or inactive are those of the source. The calls were made as follows: active = growth percent below 10; inactive = the rest.

Experiments:
Test in all cases: NCI-60 one-dose screen, 48 h (100 = growth as untreated, 0 = no growth, -100 = all killed)
Settings in all cases: 10 µM unless noted
HCT-15 colon = test system: HCT-15 colon
HT29 colon = test system: HT29 colon
SNB-75 CNS = test system: SNB-75 CNS
SNB-19 CNS = test system: SNB-19 CNS
PC-3 prostate = test system: PC-3 prostate
SK-MEL-5 melanoma = test system: SK-MEL-5 melanoma
UACC-62 melanoma = test system: UACC-62 melanoma
LOX IMVI melanoma = test system: LOX IMVI melanoma
SK-MEL-28 melanoma = test system: SK-MEL-28 melanoma
U251 CNS = test system: U251 CNS

Row | Structure (SMILES) | growth (HCT-15 colon) | growth (HT29 colon) | growth (SNB-75 CNS) | growth (SNB-19 CNS) | growth (PC-3 prostate) | growth (SK-MEL-5 melanoma) | growth (UACC-62 melanoma) | growth (LOX IMVI melanoma) | growth (SK-MEL-28 melanoma) | growth (U251 CNS)
1 | COc1cc(N2CCC(N3CCN(C)CC3)CC2)ccc1Nc1ncnc(Nc2ccccc2S(=O)(=O)C(C)C)n1 | 103% | 84.1% | 101% | 98.6% | 93.7% | 110% | 102% | 103% | 105% | –
2 | CC#CC(=O)N1CCC[C@H]1c1nc(-c2ccc(C(=O)Nc3ccccn3)cc2)c2c(N)nccn12 | 87.8% | 73.4% | 77% | 90.6% | 81.1% | 86.6% | 77.1% | 93.7% | 88.3% | –
3 | Oc1ccc(/C=N/Nc2nnc(N/N=C/c3ccc(O)cc3O)c3ccccc23)c(O)c1 | 7.14% (active) | -35.3% (active) | -46.9% (active) | -1.04% (active) | -50.8% (active) | -17.7% (active) | -94.8% (active) | -51.4% (active) | -43.3% (active) | –
4 | O=C(Nc1cccc(Cl)c1)Nc1ncc(CCNc2ncnc3ccsc23)s1 | 22.9% | 19.7% | 25.6% | 64.9% | 8.62% (active) | -52% (active) | -24.7% (active) | 16.4% | 33.5% | –
5 | C[C@@H](NC(=O)c1ncnc(N)c1Cl)c1ncc(C(=O)Nc2cc(C(F)(F)F)c(Cl)cn2)s1 | 86.4% | 20.1% | 103% | 94.7% | 93.7% | 51.2% | -0.831% (active) | 36.5% | – | –
6 | CC1(O)CCC(Nc2cc(-c3ccc(C(F)(F)F)cc3)c(C#N)c3nc4ccccc4n23)CC1 (stereo not drawn) | 58.6% | 60.7% | 41.4% | 70.3% | 35.5% | 5.75% (active) | 77.1% | 55% | 89.3% | –
7 | Cc1cc(C(O)CN(C)C)cc2c1ccc1cc(C(C)C)ccc12 (stereo not drawn) | -38.7% (active) | -65.1% (active) | -63.5% (active) | 59% | 48.6% | -93.1% (active) | -81.2% (active) | -100% (active) | -100% (active) | –
8 | Clc1nc(Cl)c2ncn(C/C=C\Cn3cnc4c(Cl)nc(Cl)nc43)c2n1 | -44.7% (active) | -65.9% (active) | -25.7% (active) | 9.97% (active) | -57.6% (active) | -81.5% (active) | -72.7% (active) | -80.1% (active) | -19% (active) | –
9 | Cc1cc(N(CCNc2ccnc3cc(Cl)ccc23)Cc2ccc3c(c2)OCO3)nc(N2CCCC2)n1 | 0.301% (active) | -10.2% (active) | -46.7% (active) | 26.5% | 36.1% | -96.9% (active) | 18.2% | -80.9% (active) | -58.7% (active) | –
10 | N#Cc1c(C(F)(F)F)cc(Nc2ccc3nc(NCCN4CCCC4)oc3c2)n2c1nc1ccccc12 | 56.6% | 5.45% (active) | 82.6% | 85.2% | 52.1% | 69.8% | 78.1% | 62.3% | 72.8% | –
11 | COc1ccc(-c2cc3c(oc2=O)-c2ccccc2OC3OC(C)=O)cc1 (stereo not drawn) | 86.2% | 81.1% | 100% | 98% | 89.2% | 98.2% | 81.8% | 98.2% | 118% | –
12 | COC(=O)[C@]12CC[C@@H](C)[C@H](C)[C@@H]1C1=CC[C@@H]3[C@@]4(C)C(c5cnco5)=C[C@@](C)(CO)C4=CC[C@@]3(C)[C@]1(C)CC2 | 29.8% | 26.6% | 77.1% | 65.7% | 12.6% | 47.2% | 65.3% | 67.7% | 66.7% | –
13 | CO[C@H]1C[C@@H]2CC[C@@H](C)[C@@](O)(O2)C(=O)C(=O)N2CCCC[C@H]2C(=O)O[C@H]([C@H](C)C[C@@H]2CC[C@@H](O)[C@H](OC)C2)CC(=O)[C@H](C)/C=C(\C)[C@@H](O)[C@@H](OC)C(=O)[C@H](C)C[C@H](C)\C=C/C=C/C=C/1C | 30.2% | 18.7% | 11% | 39.4% | 32.6% | 14.2% | 39.2% | 26.7% | 38.8% | –
14 | COc1cc(OC)c(C(=O)/C=C/c2cc3c(cc2OCc2ccccc2)OC(C)(C)CC3)cc1CC=C(C)C | 39.7% | 57.9% | 39.2% | 80.7% | 25.2% | 50.4% | 38.7% | 38.9% | 53.3% | –
15 | COC(=O)[C@]12CC[C@@H](C)[C@H](C)[C@@H]1C1=CC[C@@H]3[C@@]4(C)C(C#N)=CC(C)=C4CC[C@@]3(C)[C@]1(C)CC2 | 89.5% | – | 84.5% | 96.3% | 68.9% | 86.3% | 69.3% | – | – | 87.2%
16 | CCCCCC(=O)OCc1ccc(Cl)c(Cl)c1 | 109% | 109% | 96.5% | 105% | 96.3% | 108% | 106% | 96% | 111% | –
17 | CC(C)[C@@H]1CC[C@@H]2[C@@H]1[C@H](OC(=O)/C=C/c1ccccc1)[C@]1(C(C)C)C[C@@H](OC(=O)CO)[C@@]2(C)O1 | 78% | 75% | 38.1% | 99% | 30% | 81.2% | 84.3% | 81% | 104% | –
18 | COc1ccc(-c2nc(N)ncc2Oc2ccccc2OC)c(O)c1 | 17.2% | 10.3% | 10.8% | 41.5% | 31% | 25% | 51% | 34% | 63.1% | –
19 | COc1cc(-c2nc(C(=O)NCC(=O)O)nn2-c2ccc(Cl)cc2)cc(OC)c1OC | 102% | 106% | 115% | 109% | 94.3% | 98.3% | 104% | 84.9% | 104% | –
20 | CCOc1cccc(/C=N/NC(=O)c2ccccc2Nc2ccnc(C(F)(F)F)c2)c1O | 34.2% | 47.9% | 14.1% | 21.1% | 54.2% | -67% (active) | 3.69% (active) | 7.4% (active) | 21.1% | –
21 | O=c1[nH]c([C@@H]2CCCN2)nc2c1oc1ccc(Cl)cc12 | 66.3% | 43.9% | 7.8% (active) | 74.8% | 58% | 51.2% | 78.5% | 39% | – | –
22 | CC[C@@H]1C(=O)N(C)c2cnc(Nc3ccc(C(=O)NC4CCC(N5CCN(CC6CC6)CC5)CC4)cc3OC)nc2N1C(C)C (stereo partly drawn) | 2.76% (active) | – | -8.67% (active) | 25.9% | 9.7% (active) | -96.5% (active) | -47.3% (active) | -72.1% (active) | -72.3% (active) | -16.3% (active)
23 | CN(C)CCOC(=O)Nc1nc2ccc(Sc3ccccc3)cc2[nH]1 | 33.2% | – | -10.2% (active) | 36.4% | 28% | 19.3% | 42.4% | 32.1% | – | 26.5%
24 | CCCCCCCC(=O)SCC/C=C/[C@@H]1CC(=O)NCc2cccc(n2)C2=N[C@@](C)(CS2)C(=O)N[C@@H](C(C)C)C(=O)N1 | 75.3% | – | 24.5% | 38.6% | 26.9% | 22.2% | 0.721% (active) | -1.52% (active) | 37.1% | 13.7%
25 | CC(=O)Nc1cccc(-n2c(=O)n(C3CC3)c(=O)c3c(Nc4ccc(I)cc4F)n(C)c(=O)c(C)c32)c1 | 45.4% | – | 43% | 48.3% | 63.7% | 32.7% | -6.11% (active) | 14% | -4.75% (active) | 39.9%
26 | O=C1CCC(=O)CC1 | 102% | – | 88.8% | 93.9% | 92.7% | 109% | 99% | 101% | 112% | 99.4%
27 | COc1cc2nccc(Oc3ccc(NC(=O)C4(C(=O)Nc5ccc(F)cc5)CC4)cc3)c2cc1OC | 5.75% (active) | – | -18.9% (active) | 29.9% | 20.8% | 3.39% (active) | -12.2% (active) | -71.2% (active) | 1.37% (active) | 25.1%
